Experimental data taken from PubChem BioAssay (NCATS).
Records with an inconclusive call do not appear. Entries that show only a call come without a potency. Active and inactive are the calls of the source. The call rests on the fitted dose curve; in most records, active means well fitted curve in the direction sought with a large enough effect; inconclusive means small, poorly fitted or top-dose-only effect, or another doubt; inactive means no such curve, though single readings can be large; an effect the other way counts as inactive or inconclusive.

Experiments:
[1] = target: Cytochrome P450 3A7 (Homo sapiens) (UniProt P24462); assay: Cytochrome P450 family 3 subfamily A member 7 (CYP3A7) small molecule antagonists: luciferase biochemical qHTS assay (AID 1963596)
Chain of Cytochrome P450 3A7 (Homo sapiens) (P24462 whole entry, looked up): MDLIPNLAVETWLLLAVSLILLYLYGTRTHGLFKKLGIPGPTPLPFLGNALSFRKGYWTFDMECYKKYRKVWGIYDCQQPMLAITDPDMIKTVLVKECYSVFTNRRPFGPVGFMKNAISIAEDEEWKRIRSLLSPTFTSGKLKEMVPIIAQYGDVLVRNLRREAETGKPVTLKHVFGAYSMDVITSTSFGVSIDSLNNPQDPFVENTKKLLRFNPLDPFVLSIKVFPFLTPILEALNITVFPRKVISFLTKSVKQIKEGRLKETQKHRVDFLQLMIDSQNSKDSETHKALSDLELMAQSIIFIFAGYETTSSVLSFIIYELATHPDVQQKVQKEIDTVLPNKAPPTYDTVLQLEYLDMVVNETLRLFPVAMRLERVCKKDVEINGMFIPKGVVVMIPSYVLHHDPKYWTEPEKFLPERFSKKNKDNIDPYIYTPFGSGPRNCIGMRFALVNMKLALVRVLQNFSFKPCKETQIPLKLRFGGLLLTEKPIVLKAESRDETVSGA
Summary of the method: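 Luminescence from luciferin released by CYP3A7 from a proluciferin substrate, read 20 min after detection reagent. Compound and enzyme-substrate mix sat 10 min before NADPH regeneration solution; reaction ran 1 h at room temperature.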

[2] = Viability qHTS for spleen associated tyrosine kinase inhibitor (SYKi) naive MV4-11 cells (AID 1963823)
Summary of the method: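 qHTS, SYK inhibitor-naive MV4-11; 500 cells/well; 72 hr compound exposure, 37 C; CellTiter-Glo added, 10 min RT; luminescence read.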
Further: nearly all actives have a fitted effect of over 40% in size.
Potency means the concentration at half of the fitted maximal effect.

SMILES | Potency [1] | Potency [2]
O=C(O)C[C@@H](NC(=O)c1cc(-c2ccc(-c3ccncc3)cc2)cs1)c1ccccc1 | inactive | inactive
CCOc1ccc(NC(=O)Cn2cc(C(=O)c3cccs3)c3ccccc32)cc1 | inactive | –
CC(C)c1ccc(-n2ncc3c(=O)n(CC(=O)Nc4cc(F)ccc4Cl)cnc32)cc1 | inactive | –
O=C1OC2(c3ccccc31)c1cc(Br)c(O)c(Br)c1Oc1c2cc(Br)c(O)c1Br | 19.5 µM (active) | inactive
C[C@@H]([C@@H](O)c1ccc(O)cc1)N1CCC(O)(c2ccccc2)CC1 | inactive | inactive
COC(=O)C(CC1CCCC1)c1ccc(S(C)(=O)=O)cc1 (stereo not given) | inactive | inactive
N#Cc1cccc(-c2nc(-c3cccnc3)no2)c1 | inactive | inactive
CC(C)[C@@H]1C(=O)N(S(C)(=O)=O)[C@@H]2CCN(C(=O)/C=C/CN3CCCCC3)[C@H]21 | inactive | inactive
CN(CCCOc1ccc(Cc2ccccc2)cc1)CCC(=O)O | inactive | inactive
O=C(O)Cc1ccc2oc(-c3ccc(NC(=O)/C=C/c4ccc(Br)cc4)c(F)c3)nc2c1 | inactive | inactive
Cc1c(C)c2c(c(C)c1O)CC[C@@](C)(CCC[C@H](C)CCC[C@H](C)CCCC(C)C)O2 | inactive | –
CCC(O)c1ccccc1 (stereo not given) | inactive | –
CNc1ccc([N+](=O)[O-])cc1-n1cnc(-c2ccc(C(F)(F)F)cc2)c1 | inactive | –
Nc1nc(O)c(C2=C3C(=Nc4ccccc43)C(=O)NCC2)[nH]1 | inactive | 0.461 µM (active)
O=C(O)c1cc(C(F)(F)F)ccc1N1CC[C@H](OCc2ccccn2)C1 | inactive | –
CCOC(C)OCC | inactive | –
